Source: PubChem BioAssay
In the library only some 21% were active in any assay of this set; here they are far more common.
NS1 inh: blocks influenza NS1 protein function; Potency, µM (highest dose often 46.1 µM), inactives show at the top dose activity, positive = more growth; actives 0.4% (n = 270,000); AID 2326; also: potency is read from the fitted curve at half-maximal effect; actives are rising curves; nearly all actives have a fitted effect of over 50% in size
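Read-out: OD600 growth recovery of NS1-expressing budding yeast. Cells grown overnight at 30C in -URA glucose medium, washed, resuspended and diluted 1:100 in 2% galactose assay medium, pH 6.0. Same strain lacking NS1 served as positive control.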
Pf growth 96h: P. falciparum growth inhibition at 96 hour, primary screen for plastid delayed-death inhibitors; Potency, µM (highest dose often 28.7 µM), without a hit: top-dose activity change, negative = inhibition, most hits filed as inhibitors; actives 6.9% (n = 320,000); P. falciparum luciferase reporter growth, 96 h; active = well fitted inhibition curve with a large enough effect; inconclusive = small, poorly fitted or top-dose-only effect, or another doubt; inactive = no such curve, though single readings can be large or run the other way; also: potency is read from the fitted curve at half-maximal effect; % is scaled to controls: 0 for no effect and ±100 for the full control effect
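Parasite growth measured via integrated firefly luciferase reporter in P. falciparum. Infected erythrocytes at 2% hematocrit, 0.05% parasitemia final were treated 96 hours at 37 C under 5% CO2, and luminescence was read.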
Shiga inhibitor: Shiga toxin inhibition | Vero cells, Shiga toxin protein synthesis inhibition reporter | inhibition, % at 38.7 µM | actives 9.2% (n = 290,000) | AID 2315; in the data active = inhibition mostly above about 28%, no sharp cut-off; inactive = mostly below about 43%; also: 0% is about no effect
Cycloheximide cs: counter-screen for Shiga toxin inhibitors: cycloheximide protein synthesis inhibition | cell reporter, cycloheximide protein synthesis inhibition counterscreen | max response, % | actives 12% (n = 300,000); in the data active = max response mostly above about 13%, no sharp cut-off; inactive = mostly below about 14%; also: read at 38.3 µM for the half of the compounds with a filed dose; 0% is about no effect
SARS PLpro yeast: inhibitors of SARS-CoV papain-like protease in yeast; Potency, µM (series often up to 32.9 µM), inactives show at the top dose activity, positive = growth rescue, actives largely listed as activators; S. cerevisiae expressing SARS-CoV PLpro, growth rescue; actives 0.19% (n = 330,000); also: potency is read from the fitted curve at half-maximal effect; 0% is about no effect; nearly all actives have a fitted effect of over 55% in size
Pf growth 48h: P. falciparum growth inhibition at 48 hours (one generation); P. falciparum luciferase growth in erythrocytes, 48 h; Potency, µM (doses to about 28.7 µM), for inactives: at the highest dose activity change, negative = inhibition, usual class: inhibitors; actives 5.9% (n = 310,000); active = well fitted inhibition curve with a large enough effect; inconclusive = small, poorly fitted or top-dose-only effect, or another doubt; inactive = no such curve, though single readings can be large or run the other way; also: potency is read from the fitted curve at half-maximal effect; % is scaled to controls: 0 for no effect and ±100 for the full control effect
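First compound was added to culture medium, then infected red cells at 0.1% parasitemia and 2% hematocrit (final). After incubation at 37 C under 5% CO2, luciferase detection reagent was dispensed and light output recorded.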
Numbers without * were called inactive; [ ] = remark or other dose. Unless noted, calls follow the shape of the full dose curve.

CCOC(=O)COn1c(=O)c(-c2ccc(F)cc2)[n+]([O-])c2ccccc21 was read as NS1 inh -3%, Pf growth 96h 12%, Shiga inhibitor -1, Cycloheximide cs -4, SARS PLpro yeast 2% and Pf growth 48h 27%.
For CCCC(c1nnnn1CS(=O)(=O)c1ccc(C)cc1)N1CCN(c2ccc(F)cc2)CC1 (stereo not given) the results were NS1 inh -85%, Pf growth 96h inconclusive, Shiga inhibitor -5, Cycloheximide cs 0, SARS PLpro yeast -2% and Pf growth 48h 17µM*.
For C=CCOc1cc(OC)c(OC)c(OC)c1 the results were NS1 inh -2%, Pf growth 96h -1%, Shiga inhibitor -2, Cycloheximide cs -1, SARS PLpro yeast 0% and Pf growth 48h 17%.
`Oc1ccccc1-c1cc(-c2ccccc2)n[nH]1` gave SARS PLpro yeast -13%.
`Cc1ccc(-c2nnn(CC(=O)N3CCCCC3)n2)cc1` gave NS1 inh -9%, Pf growth 96h 8%, Cycloheximide cs 19*, SARS PLpro yeast 0% and Pf growth 48h 0%.
`CCN(CCNC(=O)c1ccc(CSc2nc3ccncc3[nH]2)cc1)c1ccccc1` gave NS1 inh -2%, Pf growth 96h -24%, Shiga inhibitor -2, Cycloheximide cs 4, SARS PLpro yeast 2% and Pf growth 48h 10µM*.
Screening c1ccc(CNc2nc(-c3ccccn3)nc3ccccc23)cc1 returned NS1 inh -14%, Pf growth 96h 0.66µM*, Shiga inhibitor -9, Cycloheximide cs -3, SARS PLpro yeast -6% and Pf growth 48h 1.5µM*.
Screening COc1ccccc1N1CCN(C(CNS(=O)(=O)c2cc(F)ccc2F)c2cccnc2)CC1 (stereo not given) returned NS1 inh 7%, Pf growth 96h inconclusive, Shiga inhibitor 6, Cycloheximide cs -2, SARS PLpro yeast 2% and Pf growth 48h inconclusive.
Screening CC(=O)Nc1ccc(N(CC(O)Cn2c3ccccc3c3ccccc32)S(=O)(=O)c2ccc(C)cc2)cc1 (stereo not given) returned NS1 inh inconclusive, Pf growth 96h -1%, Shiga inhibitor -5, Cycloheximide cs 5, SARS PLpro yeast 19% and Pf growth 48h 9.3µM*.
`C=CCN(CC=C)C(=S)NC(=O)c1ccc(C)c(Br)c1` gave NS1 inh -18%, Pf growth 96h inconclusive, Shiga inhibitor 19, Cycloheximide cs 11, SARS PLpro yeast -48% and Pf growth 48h inconclusive.
`O=C(c1c(Cl)nc2sccn12)N1CCN(c2cccc(Cl)c2)CC1` gave NS1 inh -76%, Pf growth 96h -2%, Shiga inhibitor 16, Cycloheximide cs 1, SARS PLpro yeast -4% and Pf growth 48h 0%.
C=CCn1c(SCC(=O)c2c(N)n(C)c(=O)n(C)c2=O)nnc1-c1ccoc1C was read as SARS PLpro yeast -5%.
`Cc1[nH]c(C)c(S(=O)(=O)NCc2ccc(Cl)cc2)c1C(=O)N1CCCC1` gave NS1 inh 8%, Pf growth 96h 3%, Shiga inhibitor -1, Cycloheximide cs -3, SARS PLpro yeast 33% and Pf growth 48h 8%.
COc1ccc(N(CN2C(=O)C3CCCCC3C2=O)C(=O)c2ccco2)cc1 (stereo not given) was read as NS1 inh -1%, Pf growth 96h 8%, Shiga inhibitor 2, Cycloheximide cs -2, SARS PLpro yeast 1% and Pf growth 48h 1%.
`CCCn1c(SCC(=O)N2c3ccccc3Sc3ccccc32)nc2ccccc21` gave NS1 inh 18%, Pf growth 96h 3.7µM*, Shiga inhibitor -10, Cycloheximide cs -2, SARS PLpro yeast -23% and Pf growth 48h 13µM*.
`O=C(NC1CC1)c1ccc(F)cc1Cl` gave NS1 inh 2%, Shiga inhibitor 3, Cycloheximide cs 6, SARS PLpro yeast -10% and Pf growth 48h 24%.
For CN(C)CCN(C(=O)c1ccc(S(=O)(=O)N(C)CC2CCCO2)cc1)c1nc2cc3c(cc2s1)OCO3 (stereo not given) the results were NS1 inh 4%, Pf growth 96h -12%, Shiga inhibitor 9, Cycloheximide cs 25*, SARS PLpro yeast -3% and Pf growth 48h 10%.
O=C(C1CCN(Cc2nc(Cc3cccc(F)c3)no2)CC1)N1CCOCC1 was read as NS1 inh 1%, Pf growth 96h 39%, Shiga inhibitor -10, Cycloheximide cs -2, SARS PLpro yeast 0% and Pf growth 48h 16%.
`CCc1cc(C(=O)Cc2nc3ccccc3[nH]2)c(O)cc1O` gave NS1 inh -4%, Pf growth 96h -4%, Shiga inhibitor 143*, Cycloheximide cs 40*, SARS PLpro yeast 1% and Pf growth 48h 57%.
CCOC(=O)c1cccc(NC(=O)CSc2nnnn2CC)c1 was read as NS1 inh -5%, Pf growth 96h -8%, Shiga inhibitor 7, Cycloheximide cs -3, SARS PLpro yeast -5% and Pf growth 48h -3%.
For Cc1onc(-c2ccccc2)c1C(=O)N(C)CC(=O)Nc1ccc(F)c(F)c1F the results were SARS PLpro yeast -6%.
For CCN1CCN(Cc2ccc(NC(=O)c3ccc(C)c(NC(=O)c4ccno4)c3)cc2C(F)(F)F)CC1 the results were NS1 inh 0%, Pf growth 96h inconclusive, Shiga inhibitor -10, Cycloheximide cs -7, SARS PLpro yeast -3% and Pf growth 48h inconclusive.
For C=CCOc1cccc(CNc2cccc(C(=O)O)c2)c1 the results were NS1 inh -3%, Pf growth 96h 51%, Shiga inhibitor 104*, Cycloheximide cs 29*, SARS PLpro yeast 5% and Pf growth 48h 92%.
Screening O=C(O)CCn1c(SCc2ccccc2)nc2ccccc21 returned NS1 inh -5%, Pf growth 96h 15%, Shiga inhibitor 23*, Cycloheximide cs 9, SARS PLpro yeast 2% and Pf growth 48h 34%.
CC(C)Cn1c(-c2ccc(C#N)cc2)nc2c1c(=O)[nH]c(=O)n2CC(C)C was read as NS1 inh 5%, Pf growth 96h 10µM*, Shiga inhibitor -10, Cycloheximide cs 2 and SARS PLpro yeast 8%.
For CC(=O)Nc1ccc(-c2nc3ccccc3c(=O)o2)cc1 the results were NS1 inh 1%, Pf growth 96h inconclusive, Shiga inhibitor 20, Cycloheximide cs -8, SARS PLpro yeast 5% and Pf growth 48h 29%.
O=C(NCCC1=CCCCC1)C1CCN(C(=O)c2ccc(Cl)cc2)CC1 was read as NS1 inh -18%, Pf growth 96h -3%, Shiga inhibitor 67*, Cycloheximide cs 31*, SARS PLpro yeast 2% and Pf growth 48h -9%.
O=C(Nc1ccc(F)cc1)Nc1nnc(Cc2ccccc2F)s1 was read as NS1 inh 10%, Pf growth 96h 10µM*, Cycloheximide cs -3, SARS PLpro yeast -1% and Pf growth 48h inconclusive.
CN(C)CCN1C(=O)C(O)=C(C(=O)c2cc3ccccc3o2)C1c1ccc(N(C)C)cc1 (stereo not given) was read as NS1 inh -8%, Pf growth 96h 9.3µM*, Shiga inhibitor 14, Cycloheximide cs 10, SARS PLpro yeast -3% and Pf growth 48h 54%.
